Screening results from PubChem BioAssay.
D3 ag: activates the human D3 dopamine receptor | P35462 | D3R DiscoveRx beta-arrestin cells, luminescence, 90 min | max activation, % | 410,000 compounds, 0.58% hits; in the data active = max activation above about 30%; also: 0% is about no effect
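Agonist-mode cell screen: cells plated at 1500/well and incubated overnight at 37 °C, then exposed to library compounds for 90 min at 37 °C. Detection reagent was added for 30–60 min at room temperature, and luminescence was read.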
D3 antag: D3 dopamine receptor (human) antagonism; D3R cells, DiscoveRx beta-arrestin luminescence, antagonist mode; stronger effect = lower value; max response, negative = inhibition, %; P35462; 360,000 compounds, 2.5% hits; AID 652054; in the data active = max response below about -50%; inconclusive = no clear call, values can overlap the other calls; also: % is scaled to controls: 0 for no effect and ±100 for the full control effect
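Cells expressing the human receptor were seeded at 1500 cells/well, incubated overnight at 37 degrees C in 5% CO2, then exposed to library compounds with dopamine controls for 90 minutes at 37 degrees C before luminescent detection.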
D1 ag: human D1 receptor agonism. activation, % at 2 µM. 360,000 compounds, 1% hits. HEK293 T-REx D1 cells, calcium flux, agonist mode; in the data active = activation above about 30%; also: 0% is about no effect
Target sequence (P21728 whole entry, looked up): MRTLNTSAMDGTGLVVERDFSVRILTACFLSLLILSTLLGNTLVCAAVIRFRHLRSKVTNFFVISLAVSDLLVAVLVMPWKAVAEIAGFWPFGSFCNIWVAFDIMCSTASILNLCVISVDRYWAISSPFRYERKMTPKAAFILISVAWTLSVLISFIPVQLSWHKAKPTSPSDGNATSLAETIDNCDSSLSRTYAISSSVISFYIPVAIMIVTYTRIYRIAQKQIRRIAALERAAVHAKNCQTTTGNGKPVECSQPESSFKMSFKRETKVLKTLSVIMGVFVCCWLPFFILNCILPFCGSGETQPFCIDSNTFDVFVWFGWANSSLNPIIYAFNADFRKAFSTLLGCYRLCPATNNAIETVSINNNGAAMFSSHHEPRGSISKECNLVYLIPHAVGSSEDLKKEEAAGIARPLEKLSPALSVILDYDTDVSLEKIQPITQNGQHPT
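Inducible HEK293 T-REx D1 cells, force-coupled to calcium signalling, were plated at 4000 cells/well with tetracycline and held overnight at 30 C. After no-wash calcium dye loading, compound-evoked calcium rise over 180 s flagged agonists.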
D1 antagonist: blocks dopamine activation of the human D1 receptor; AID 504652; HEK293 TREx D1 cells, calcium flux, dopamine EC80; stronger effect = lower value; P21728; 360,000 compounds, 3.2% hits; activity change, negative = inhibition, % at 10 µM; in the data active = activity change below about -30%; also: % is scaled to controls: 0 for no effect and ±100 for the full control effect
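Tetracycline-induced HEK293 T-REx cells with force-coupled D1 receptor were loaded with a no-wash calcium dye. Compound was added after a 10 s baseline and read kinetically for 180 s; EC80 dopamine was then added and calcium flux followed another 180 s.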
D1 potentiator: enhances dopamine response at the human D1 receptor; HEK293 TREx D1 cells, calcium flux, dopamine EC20 potentiation; potentiation, % at 10 µM; 360,000 compounds, 0.036% hits; AID 504651; in the data active = potentiation above about 30%; also: 0% is about no effect
Starred values were filed as active, the others as inactive; ? = inconclusive; . = not tested or not shown; ! = a repeat was not active. Most compounds without a hit are left out; they make up all but 6.1% or so of the library.

SMILES | D3 ag | D3 antag | D1 ag | D1 antagonist | D1 potentiator
Cc1cc2occ(CC(=O)N(CCC(C)C)c3c(N)n(Cc4ccccc4)c(=O)[nH]c3=O)c2cc1C | -1 | 0 | 0 | 2 | 10
CCc1ccc(NC(=O)CNS(=O)(=O)c2c(C)noc2C)cc1 | -1 | 19 | 3 | -31* | 1
COc1ccc(OC)c(C(=O)CSc2nnc(Cc3cccs3)n2CCc2ccccc2)c1 | -3 | -20 | 51* | 3 | 3
CSc1ccc(C2CC(=O)Nc3c2c(=O)n(C)c(=O)n3C)cc1 (stereo unspecified) | 5 | -4 | 4 | -5 | -8
Cc1ccc(C(=O)NCCOc2cccc(C)c2)cc1 | -11 | 0 | 1 | -4 | 5
Cc1cccc(NC(=O)C(=O)NCC(c2cccnc2)N2CCOCC2)c1 (stereo unspecified) | -11 | . | 5 | 12 | -4
Cn1cc(S(=O)(=O)N2CCCCCC2)cc1C(=O)N1CCN(c2cccc(C(F)(F)F)c2)CC1 | -6 | . | 1 | -11 | 2
Cc1ccc(C(=O)c2cn(Cc3cccc(Cl)c3)c3nc(C)ccc3c2=O)cc1 | 2 | . | 1 | 11 | 2
Cc1nc(N2CCCC2)ncc1C(=O)N1CCN(c2ccccc2F)CC1 | 1 | . | 5 | 10 | -1
O=C(Nc1ccc(C(=O)N2CCCCC2)cc1)c1ccc(Br)cc1 | -4 | -8 | 4 | -31* | -4
CCCNS(=O)(=O)c1cc2c3c(c1)CCN3C(=O)CC2 | -1 | -22 | 1 | 10 | -8
CN(C)S(=O)(=O)c1ccc2c(c1)C(=O)c1cc(S(=O)(=O)N(C)C)ccc1CC2 | . | . | -1 | . | -5
Cn1cc(CN2CCC(C(=O)NC(c3ccc(F)cc3)c3ccc4ccccc4n3)CC2)c2ccccc21 (stereo unspecified) | -15 | -58* | . | . | .
COc1ccc(N2C3=[N+](CC2(C)O)c2ccccc2CC3)cc1 (stereo unspecified) | -65 | -25 | 3 | -89* | -2
Cc1ccc(N2CC(C(=O)Nc3ccccn3)CC2=O)cc1 (stereo unspecified) | 1 | 31 | 4 | -8 | -5
CCOC(=O)c1cc(-c2ccc(OC)cc2)n(CCC(=O)Nc2nc3ccc(OCC)cc3s2)c1C | 12 | . | 2 | 1 | -2
O=C1C2C3C=CC(C3)C2C(=O)N1c1ccc(Cc2ccncc2)cc1 (stereo unspecified) | 2 | 57 | 23 | -3 | -8
CCOC(=O)c1cc2c(ccn2C)n1CC(=O)N(Cc1ccccc1)c1ccc(F)cc1 | -30 | 16 | 2 | -37* | 0
Cc1cc(Br)ccc1NC(=O)CN(C)C(=O)c1ccc(-n2cncn2)c([N+](=O)[O-])c1 | -8 | -14 | 1 | -41* | .
CCOCCn1c(=O)c2c(nc3n2CCCN3CCc2ccccc2)n(C)c1=O | 2 | -1 | 3 | 1 | -7
CCc1nn(CC(=O)NCCCN2CCc3ccccc3C2)c(=O)c2cc3sccc3n12 | -16 | -112* | 0 | -6 | -1
COc1cccc(CNC(=O)CCCn2ncn3c(cc4occc43)c2=O)c1OC | 5 | . | 4 | -8 | 0
Cc1cccc(NC(=O)Cn2c(=O)n(CCCCCC(=O)NCc3ccccc3)c(=O)c3sccc32)c1 | 0 | . | 3 | -9 | -1
COc1ccc(Br)cc1[C@H]1[C@@H]2C=CCC[C@@]2(C)C(=O)N1Cc1ccccc1 | -36 | -55* | 9 | 5 | -4
COc1ccc(C(=O)N2CCC(C(=O)NC3CC3)CC2)cc1 | 5 | 0 | 1 | -14 | -3
SMILES | D3 ag | D3 antag | D1 ag | D1 antagonist | D1 potentiator
N/C(=N\N=C/c1ccc(F)cc1)N/N=C\c1ccc(F)cc1 | 4 | 3 | 11 | -59* | -10
CC1CC(C)(C)Nc2ccc(N=O)cc21 (stereo unspecified) | -12 | -84* | 2 | -45* | -4
Cc1ccc(-n2ncc(C(=O)NCCc3ccsc3)c2C2CCN(C(=O)OC(C)(C)C)CC2)cc1C | 3 | . | 3 | -4 | -4
Cc1cc(C)c(NC(=O)CSc2ccc(-c3ccccn3)nn2)c(C)c1 | 5 | -14 | 2 | -48*! | -5
CCc1nnc(NC(=O)c2ccc(S(=O)(=O)N(CC(C)C)CC(C)C)cc2)o1 | -7 | -107* | 1 | -27 | -5
COC(=O)c1ccc(NC(=O)CCn2cccn2)cc1 | -1 | . | 2 | -22 | -8
Cc1ccc(N2C(=O)CSC23C(=O)Nc2ccccc23)cc1F (stereo unspecified) | 9 | . | -2 | -26 | -1
COc1cc2[nH]cc(C(=O)NCCc3ccccc3)c(=O)c2cc1OC | 11 | 16 | 0 | -32* | -8
CC(=O)c1cccc(NC(=O)Cn2c(=O)oc3cc(S(=O)(=O)NC4CCCC4)ccc32)c1 | 6 | . | 0 | -26 | -5
CC(=O)Nc1ccc(NC(=O)C2CCN(S(=O)(=O)c3ccc4c(c3)CCCC(=O)N4)CC2)cc1 | 4 | . | 1 | 12 | -4
C=CCn1c(=O)/c(=C/c2ccc(O)cc2)s/c1=C(/C#N)c1nnc2n1CCCCC2 | -12 | -14 | 50* | -1 | 1
COc1ccc(CCNC(=O)c2cc(S(=O)(=O)N(C)c3ccccc3)ccc2Cl)cc1 | 1 | 18 | 12 | -56* | -4
O=C(Nc1nc(NC(=O)c2ccco2)n(-c2ccccc2)n1)c1ccccc1 | 39* | 12 | -1 | -14 | -2
OCC1(CCc2ccccc2)CCN(Cc2cc(F)ccc2-n2cccn2)CC1 | -7 | -3 | 1 | -32* | -6
Cc1ccc(S(=O)(=O)N(C)c2ccc(C(=O)NCC(c3ccccc3)N3CCCC3)cc2)cc1 (stereo unspecified) | -15 | -64* | . | . | .
CC(C)(C)c1cc(NC(=O)CSc2nnc(NCc3ccccc3)s2)n(-c2ccccc2)n1 | 7 | 8 | -2 | 11 | 1
Cc1ccc(NC(=O)CSc2ccc(-c3ccccn3)nn2)c(C)c1 | 1 | 31 | 1 | 6 | -3
O=C(O)c1ccc(NS(=O)(=O)c2ccc(Cl)c(Cl)c2)cc1O | -2 | 0 | 2 | -31* | -6
CCOC(=O)C1CCN(C(=O)c2ccc(CNS(=O)(=O)c3ccc(C)cc3)cc2)CC1 | 7 | -13 | 0 | -37* | -4
Cn1c(=O)c2c(-c3ccc(Cl)cc3)ccnc2n(C)c1=O | -4 | . | -1 | -13 | -1
O=c1cc(CSc2ccc(Cl)cc2)nc(-c2ccccn2)[nH]1 | -13 | -53* | 1 | 4 | 5
Cc1cc2c(cc1C)NC(c1c(C)n(C)n(-c3ccccc3)c1=O)C1=C(CC(C)(C)CC1=O)N2 (stereo unspecified) | -2 | -93* | 81* | 9 | -4
Cc1[nH]n(-c2ccc([N+](=O)[O-])cc2)c(=O)c1C=NCCN1CCN(C(=O)c2ccc(Br)cc2)CC1 | -7 | -65* | 1 | -16 | 7
O=C(CN1CCCN(S(=O)(=O)c2ccc(F)cc2)CC1)Nc1cccc(F)c1 | -7 | -7 | 2 | -2 | -12
Cc1ccc(SCCN2CCN(CCc3ccccc3)CCC2=O)cc1 | -68 | -59* | 5 | -38* | -2
COC(=O)c1ccc(CSc2ncnc3ccccc23)o1 | 4 | -18 | 4 | 18 | 0
